{"source": "PubChem BioAssay (Tox21)", "note": "Results filed as inconclusive are left out. Activity calls are given as the source filed them. Calls come from the whole dose curve.", "data": [{"biological_target": "Acetylcholinesterase (Homo sapiens) (UniProt P22303)", "sequence (P22303 whole entry, looked up)": "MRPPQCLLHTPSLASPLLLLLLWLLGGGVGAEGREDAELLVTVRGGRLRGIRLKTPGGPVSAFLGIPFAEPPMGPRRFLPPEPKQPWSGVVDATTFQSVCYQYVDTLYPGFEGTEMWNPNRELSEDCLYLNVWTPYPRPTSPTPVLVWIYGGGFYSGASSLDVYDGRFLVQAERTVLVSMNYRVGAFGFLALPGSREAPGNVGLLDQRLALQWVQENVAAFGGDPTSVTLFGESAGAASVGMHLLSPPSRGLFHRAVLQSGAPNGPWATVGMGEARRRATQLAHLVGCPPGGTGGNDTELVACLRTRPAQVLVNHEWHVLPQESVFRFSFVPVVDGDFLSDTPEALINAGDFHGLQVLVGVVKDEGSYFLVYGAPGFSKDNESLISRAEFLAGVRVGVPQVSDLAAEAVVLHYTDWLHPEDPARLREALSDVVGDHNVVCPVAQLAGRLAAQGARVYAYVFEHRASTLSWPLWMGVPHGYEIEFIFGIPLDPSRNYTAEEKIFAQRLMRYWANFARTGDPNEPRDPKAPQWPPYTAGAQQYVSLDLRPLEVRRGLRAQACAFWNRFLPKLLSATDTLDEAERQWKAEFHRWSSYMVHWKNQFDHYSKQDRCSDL", "experiment": "Acetylcholinesterase (AChE) small molecule antagonists: fluorescence cell-based qHTS assay (AID 1347398); note: nearly all actives have a fitted effect of over 50% in size; note: potency is the fitted concentration of half-maximal effect; for activity change, negative = inhibition: % is set by controls: 0 for no effect and ±100 for the full control effect", "conditions": "SH-SY5Y cells; Potency: AChE activity; outcome: AChE activity; series mostly up to 115 µM; activity change, negative = inhibition: at the top concentration", "text": "National Center for Advancing Translational Sciences [NCATS]\nDivision of Preclinical Innovation [DPI]\nU.S. Environmental Protection Agency [EPA]\nNational Institutes of Environmental Health Sciences [NIEHS]\nNational Toxicology Program [NTP]\nU.S. Food and Drug Administration [FDA]\nAcetylcholinesterase (AChE) is the primary cholinesterase in the body that hydrolyzes a key neurotransmitter, acetylcholine. Inhibition of AChE activity can lead to neurotoxicity. Known inhibitors of AChE include organophosphorous pesticides (OP), chemical warfare agents, drugs, and various phytochemicals.\nA homogenous cell-based assay using Amplitetrade mark Fluorimetric Acetylcholinesterase Assay Kit *Green Fluorescence* (AAT Bioquest, Sunnyvale, CA) was used to evaluate the chemicals in the Tox21 10K library that inhibit AChE activity. The assay uses Thiolite Green to quantify the thiocholine produced from the hydrolysis of acetylthiocholine by AChE from the SH-SY5Y cells. AChE can hydrolyze acetylthiocholine to create thiocholine. Thiolite Green is fluorescent when reacting with thiocholine. It has spectral properties similar to those of fluorescein. The fluorescence intensity of Thiolite Green is used to measure AChE activity. Its signal can be easily read by a fluorescence microplate reader at Ex/Em = 490/520 nm.\nTox21 Assay Protocol Summary:\nFor cell-based AChE assay, 2,000 SH-SY5Y cells in 4 uL/well were dispensed into black, clear-bottom 1536-well plates using a Multidrop Combi (Thermo Scientific) dispenser. The assay plates were incubated overnight at 37 C to allow cells to attach to the wells, followed by the transfer of 23 nL compound or DMSO (vehicle control) by a Pintool station (Wako Automation, CA). The plates were incubated for 30 min at 37 C and 5% CO2, followed by the addition of 4 uL of detection cocktail solution (ThioliteGreen, acetylthiocholine) into each well using Flying Reagent Dispenser (Beckman Coulter, CA) and then following 40 min incubation at room temperature. Fluorescent intensity (Ex/Em = 490/520 nm) was measured using an Envision plate reader (PerkinElmer, MA).", "values": [{"compound": "CN(CC1(C)CCCO1)S(=O)(=O)c1ccc(Cl)c(S(N)(=O)=O)c1", "note": "(stereo not given)", "activity change, negative = inhibition": "-7.08% [at 53.7 µM] (inactive)"}, {"compound": "O=C1CC[C@H](C(=O)N2CCCCC2)N1", "activity change, negative = inhibition": "7.58% [at 53.7 µM] (inactive)"}, {"compound": "O=P(O)(O)Oc1ccccc1", "activity change, negative = inhibition": "-0.147% (inactive)"}, {"compound": "COCc1ccc(COC)cc1", "activity change, negative = inhibition": "3.47% (inactive)"}, {"compound": "CCc1cc(C2=C(C(=O)O)N(c3ccccc3C(F)(F)F)S(=O)(=O)c3ccccc32)cc2c1OCO2", "activity change, negative = inhibition": "-6.71% (inactive)"}, {"compound": "CCCCOc1ccc(C(=O)CCN2CCCCC2)cc1", "Potency": "12.3 µM (active)"}, {"compound": "Nc1ccc(F)c([N+](=O)[O-])c1", "activity change, negative = inhibition": "1.1% (inactive)"}, {"compound": "O=[N+]([O-])c1ccc(F)c(Cl)c1", "activity change, negative = inhibition": "1.84% (inactive)"}, {"compound": "NC(=O)C1(N2CCCCC2)CCN(CCCN2c3ccccc3CCc3ccc(Cl)cc32)CC1", "activity change, negative = inhibition": "-23.1% [at 53.7 µM] (inactive)"}, {"compound": "Cc1oncc1C(=O)Nc1ccc(C(F)(F)F)cc1", "Potency": "inactive"}, {"compound": "O=C1CCC(=O)N1Cl", "activity change, negative = inhibition": "4.85% (inactive)"}, {"compound": "CC(C)(C)C(=O)O", "activity change, negative = inhibition": "-1.09% (inactive)"}, {"compound": "C[N+]1([O-])CCOCC1", "activity change, negative = inhibition": "7.11% (inactive)"}, {"compound": "CCCCc1ccc(N)cc1", "activity change, negative = inhibition": "5.71% (inactive)"}, {"compound": "COc1ccc2c(c1OC)C(=O)O[C@@H]2[C@H]1c2c(cc3c(c2OC)OCO3)CCN1C", "activity change, negative = inhibition": "-4.36% [at 53.7 µM] (inactive)"}, {"compound": "CC1(C)C(=O)C(C)(C)C1=O", "activity change, negative = inhibition": "1.87% (inactive)"}, {"compound": "COc1cccc(OC)c1C(=O)O", "activity change, negative = inhibition": "1.65% (inactive)"}, {"compound": "CCNC(=O)C1CC(C)CCC1C(C)C", "note": "(stereo not given)", "activity change, negative = inhibition": "-6.53% (inactive)"}, {"compound": "Nc1nc(N)c(-c2ccccc2)s1", "activity change, negative = inhibition": "15.2% [at 53.7 µM] (inactive)"}, {"compound": "C=C(C)C1CCC(C)(O)CC1", "note": "(stereo not given)", "activity change, negative = inhibition": "-2.81% (inactive)"}, {"compound": "COc1ccc(C2C(=O)c3ccccc3C2=O)cc1", "activity change, negative = inhibition": "-4.37% [at 53.7 µM] (inactive)"}, {"compound": "Nc1cc(Cl)c(O)c(Cl)c1", "activity change, negative = inhibition": "-15.1% (inactive)"}, {"compound": "CC1=CCC2C(C1)C2(C)C", "note": "(stereo not given)", "activity change, negative = inhibition": "-5.14% (inactive)"}, {"compound": "c1ccc(CCCc2ccccn2)cc1", "activity change, negative = inhibition": "-3.72% (inactive)"}, {"compound": "Nc1ccc(Oc2ccc(N)c(N)c2)cc1", "activity change, negative = inhibition": "-8.41% (inactive)"}, {"compound": "C=CC(=O)NC(C)(C)C", "activity change, negative = inhibition": "1.7% (inactive)"}, {"compound": "CC(C)C(OC(=O)c1ccccc1)C(C)(C)COC(=O)c1ccccc1", "note": "(stereo not given)", "activity change, negative = inhibition": "4.24% (inactive)"}, {"compound": "[O-][n+]1cccc(CO)c1", "activity change, negative = inhibition": "10.6% [at 53.7 µM] (inactive)"}, {"compound": "CCOC(=O)C(C)Oc1ccc(Oc2nc3ccc(Cl)cc3o2)cc1", "note": "(stereo not given)", "activity change, negative = inhibition": "-5.61% (inactive)"}, {"compound": "C[C@H](CN1CCCC1)C(=O)c1ccc(C(F)(F)F)cc1", "activity change, negative = inhibition": "-3.2% [at 53.7 µM] (inactive)"}, {"compound": "COC(=O)[C@H]1[C@H]2C[C@@H]3c4[nH]c5cc(OC)ccc5c4CCN3C[C@H]2C[C@@H](OC(=O)COc2ccc(OC)cc2)[C@@H]1OC", "activity change, negative = inhibition": "-8.53% [at 53.7 µM] (inactive)"}, {"compound": "Cc1nc(C)c(C)nc1C", "activity change, negative = inhibition": "0.72% (inactive)"}, {"compound": "CC(C)c1ccc2oc3nc(N)c(C(=O)O)cc3c(=O)c2c1", "activity change, negative = inhibition": "2.23% [at 53.7 µM] (inactive)"}, {"compound": "CCC(CO)(CO)[N+](=O)[O-]", "activity change, negative = inhibition": "-1.94% (inactive)"}, {"compound": "CC(=O)OCC(=O)[C@@]1(O)CC[C@H]2[C@@H]3CCC4=CC(=O)C=C[C@]4(C)[C@@]3(F)[C@@H](O)C[C@@]21C", "activity change, negative = inhibition": "-10.1% [at 53.7 µM] (inactive)"}, {"compound": "COC(=O)c1ccccc1Cl", "activity change, negative = inhibition": "4.87% (inactive)"}, {"compound": "CCCC(=O)C(=O)O", "activity change, negative = inhibition": "-1.69% (inactive)"}, {"compound": "O=C1NC(=O)c2cc([N+](=O)[O-])ccc21", "activity change, negative = inhibition": "-15.7% (inactive)"}, {"compound": "O=C1OC(OC(=O)c2cccnc2Nc2cccc(C(F)(F)F)c2)c2ccccc21", "note": "(stereo not given)", "activity change, negative = inhibition": "14.3% [at 53.7 µM] (inactive)"}, {"compound": "C[Si](Cl)(c1ccccc1)c1ccccc1", "activity change, negative = inhibition": "4.57% (inactive)"}]}]}
